This excerpt belongs to a sample that is enriched for hits.
nsP2pro primary: blocks chikungunya virus nsP2 protease peptide cleavage; FRET peptide cleavage, nsP2pro, fluorescence 1 h; Potency, µM (doses to about 24.9 µM), without a hit: top-dose activity change, negative = inhibition, hits mostly inhibitors; hit rate 1.1% among 31,000; further: nearly all actives have a fitted effect of over 60% in size
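FRET cleavage of 2.5 uM peptide 2 by 150 nM CHIKV protease domain at pH 8.0 (Tris, Tween 20). Compounds at 7 concentrations (up to 25 uM) preincubated 15 min. Fluorescence read after 1 h at room temperature.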
CHIKV nsP2 cell: cell-based CHIKV nsP2 protease inhibition, secondary; shares compounds with nsP2pro primary; cell-based CHIKV nsP2 protease reporter assay; Potency, µM (top dose mostly 51.1 µM), for inactives: at the highest dose activity change, negative = inhibition, actives largely listed as inhibitors; hit rate 10% among 450; AID 1964100; further: nearly all actives have a fitted effect of over 70% in size
CHIKV NSP2 FL: selectivity test for CHIKV nsP2 protease inhibitors: full-length NSP2; Full-length CHIKV NSP2 protease enzymatic counterscreen; Potency, µM (series often up to 50.7 µM), without a hit: at the highest dose activity change, negative = inhibition, actives largely listed as inhibitors; shares compounds with nsP2pro primary; AID 1964101; hit rate 39% among 410; further: nearly all actives have a fitted effect of over 65% in size
Furin counterscr: human furin inhibition, counterscreen for nsP2pro inhibitors. shares compounds with nsP2pro primary. Recombinant human furin enzymatic counterscreen, fluorogenic substrate. Potency, µM (doses to about 50.6 µM), for inactives: at the highest dose activity change, negative = inhibition, hits mostly inhibitors. hit rate 6% among 410. AID 1964102
Target sequence (P09958 whole entry, looked up): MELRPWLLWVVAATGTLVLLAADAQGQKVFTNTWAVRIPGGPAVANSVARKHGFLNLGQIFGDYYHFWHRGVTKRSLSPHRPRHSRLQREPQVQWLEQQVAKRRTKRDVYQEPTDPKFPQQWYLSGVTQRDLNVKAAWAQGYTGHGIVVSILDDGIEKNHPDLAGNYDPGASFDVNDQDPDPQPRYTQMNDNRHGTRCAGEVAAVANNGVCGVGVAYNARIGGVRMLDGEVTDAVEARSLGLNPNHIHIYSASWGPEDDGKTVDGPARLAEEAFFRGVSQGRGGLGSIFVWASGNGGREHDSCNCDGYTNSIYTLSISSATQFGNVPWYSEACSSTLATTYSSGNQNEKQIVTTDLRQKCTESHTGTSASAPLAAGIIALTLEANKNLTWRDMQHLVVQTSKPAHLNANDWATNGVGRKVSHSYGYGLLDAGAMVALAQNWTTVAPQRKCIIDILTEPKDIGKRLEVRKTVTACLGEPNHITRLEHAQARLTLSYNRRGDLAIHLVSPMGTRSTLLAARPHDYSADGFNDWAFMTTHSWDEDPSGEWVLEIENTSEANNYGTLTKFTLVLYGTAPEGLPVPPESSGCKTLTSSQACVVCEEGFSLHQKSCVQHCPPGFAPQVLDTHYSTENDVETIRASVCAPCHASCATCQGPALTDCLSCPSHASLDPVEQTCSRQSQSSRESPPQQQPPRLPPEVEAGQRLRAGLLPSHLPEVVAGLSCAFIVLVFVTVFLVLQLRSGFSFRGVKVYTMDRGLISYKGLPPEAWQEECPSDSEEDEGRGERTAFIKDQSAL
NS23 peptide cs: nsP2pro inhibition on native NS2/3 peptide substrate | shares compounds with nsP2pro primary | Purified CHIKV nsP2 protease, endogenous NS2/3 peptide cleavage | Potency, µM (top dose mostly 51 µM), inactives show at the top dose activity change, negative = inhibition, hits mostly inhibitors | hit rate 34% among 410; further: nearly all actives have a fitted effect of over 55% in size
Papain cs: selectivity counter-screen for CHIKV nsP2 protease inhibitors: papain | shares compounds with nsP2pro primary | purified papain protease activity, enzymatic inhibition | Potency, µM (titrated, usually from 51 µM), for the others: at the highest dose activity change, negative = inhibition, hits mostly inhibitors | hit rate 5% among 410
nsP2pro conf qHTS: confirmation of CHIKV nsP2 protease inhibitors | shares compounds with nsP2pro primary | CHIKV nsP2 protease enzymatic activity, qHTS | Potency, µM (series often up to 25.5 µM), for inactives: at the top dose activity change, negative = inhibition, most hits filed as inhibitors | hit rate 43% among 410; further: nearly all actives have a fitted effect of over 75% in size
HCV NS3 counter: inhibits HCV NS3/4A protease in an nsP2pro selectivity counterscreen; shares compounds with nsP2pro primary; HCV NS3/4A protease biochemical counterscreen; Potency, µM (top dose mostly 50.9 µM), hits mostly inhibitors; hit rate 20% among 410; further: nearly all actives have a fitted effect of over 55% in size
Numbers without * were called inactive; i = inactive; u = inconclusive; ! = repeats disagree; [ ] = remark or other dose. The call rests on the fitted dose curve. On the % scale 0 is the no-effect control and ±100 the full control effect; potency means the concentration at half of the fitted maximal effect.

SMILES	nsP2pro primary	others
COc1cc(/C=N\NC(=O)c2ccc3c(c2)OCO3)ccc1OCc1ccccc1	-6.1%
CC(=O)Nc1ccc(NC(=O)c2cc(-c3ccc4c(c3)OCCO4)on2)cc1	-9.4%
COC(=O)[C@H](OC(C)=O)[C@H]1C(C)(C)C(=O)[C@H]2CC3=C4CC(=O)O[C@@H](c5ccoc5)[C@]4(C)CCC3[C@@]1(C)C2=O (some centres undefined)	-10.0%[10 µM]
COc1ccccc1C(=O)NCC(c1cccnc1)N1CCc2ccccc2C1 (centres undefined)	-16.6%
CCOC(=O)c1cc(-c2ccccc2)n(CCCC(=O)Nc2cccc(C)c2C)c1C	-29.9%
Cc1ccc(C)c(N2CCN(c3ccc(NC(=O)c4cccs4)cc3C(=O)O)CC2)c1	5.62µM*	CHIKV nsP2 cell=3.6%;CHIKV NSP2 FL=u;Furin counterscr=-22.6%;NS23 peptide cs=16.3µM*;Papain cs=6.7%;nsP2pro conf qHTS=7.98µM*;HCV NS3 counter=4.11µM*
C=CC1(C)CC(O)C(C(=C)C(=O)OC)C(O)C1C(=C)CO (centres undefined)	-19.3%
O=C(NN1CCCCC1)c1nn(-c2ccc(Cl)cc2Cl)c(-c2ccc(C#Cc3ccc(C(F)(F)F)cc3)s2)c1CNS(=O)(=O)N1CCCC1	1.1%
C=C1C(=O)O[C@H]2C1[C@H](OC(=O)/C(=C/CO)COC(=O)/C(C)=C/CO)CC(=C)[C@@H]1CC(=O)[C@@H](C)[C@@H]12 (some centres undefined)	1.21µM*	CHIKV nsP2 cell=u;CHIKV NSP2 FL=1.79µM*;Furin counterscr=-4.8%[17.3 µM];NS23 peptide cs=3.57µM*;Papain cs=-6.6%[17.2 µM];nsP2pro conf qHTS=0.873µM*;HCV NS3 counter=u
O=C(/C=C/c1ccc(O)cc1)OC[C@@]1(O)C=C[C@@H]2C(C(=O)O)=CO[C@@H](O[C@@H]3O[C@H](CO)[C@@H](O)[C@H](O)[C@H]3O)[C@@H]21	146.6%[10 µM]
Cc1cn([C@@H]2C[C@@H](O)[C@H](CO)O2)c(=O)[nH]c1=O	-25.0%
C=C1C(=O)OC2/C=C(\C)CC/C=C(\C)CC(OC(C)=O)C12 (centres undefined)	3.4%
CC(C)N(CCCCOCC(=O)O)c1cnc(-c2ccccc2)c(-c2ccccc2)n1	26.2%
CCN(CC)c1ccc(NC(=O)C2CCN(S(=O)(=O)c3ccc4c(c3)oc(=O)n4C)CC2)c(C)c1	-7.7%
Cc1cccc(-n2cnc3cc(C(=O)N4CC(C)CC(C)C4)ccc32)c1 (centres undefined)	-7.7%
Cc1cccc(C(=O)Nc2ccc(N3CCN(c4ccc(F)cc4)CC3)c(C(=O)O)c2)c1	u	CHIKV nsP2 cell=50.0%;CHIKV NSP2 FL=7.3µM*;Furin counterscr=-23.4%;NS23 peptide cs=16.3µM*;Papain cs=-2.6%;nsP2pro conf qHTS=8.96µM*;HCV NS3 counter=4.11µM*
CN[C@@H]1CCc2[nH]c3ccc(C(N)=O)cc3c2C1	-5.0%
CC(C)(O/N=C(\C(=O)N[C@@H]1C(=O)N2C(C(=O)[O-])=C(C[n+]3ccccc3)CS[C@H]12)c1csc(N)n1)C(=O)O	18.1%[10 µM]
CCOc1ccc(N(CC)C(=O)c2ccc3c(c2)N(S(C)(=O)=O)CC3)cc1	-1.7%
NC(N)=O	-7.4%
O=C(COc1ccccc1Cl)N1CCN(CCc2ccncc2)CC1	-25.2%
CC(=O)Nc1ccc(CC(=O)O)cc1	2.0%
O=c1c(NS(=O)(=O)Cc2ccccc2)ccc2n1C[C@H]1C[C@@H]2CN(S(=O)(=O)c2ccccc2)C1	u	CHIKV nsP2 cell=5.6%;CHIKV NSP2 FL=u;Furin counterscr=-4.7%;NS23 peptide cs=u;Papain cs=-3.5%;nsP2pro conf qHTS=u;HCV NS3 counter=u
C=C1C(=O)O[C@@H]2C3C(=C(C)[C@@H](O)[C@@H](OC(=O)/C(=C/C)COC(C)=O)[C@@H]12)C(=O)[C@H]1O[C@@]31C (some centres undefined)	2.16µM*	CHIKV nsP2 cell=u;CHIKV NSP2 FL=7.11µM*;Furin counterscr=-2.3%[17.3 µM];NS23 peptide cs=3.18µM*;Papain cs=-6.3%[17.2 µM];nsP2pro conf qHTS=2.19µM*;HCV NS3 counter=i
CC(=O)O[C@@H]1[C@H](O[C@@H]2OC[C@](O)(CO)[C@H]2O)[C@@H](O[C@@H]2O[C@@H](C)[C@H](O)[C@@H](O)[C@H]2O)[C@H](OC(=O)[C@]23CCC(C)(C)C[C@H]2C2=CCC4[C@@]5(C)C[C@H](O)[C@H](O[C@@H]6O[C@H](C(=O)O)[C@@H](O)[C@H](O)[C@H]6O)[C@@](C)(C(=O)O)C5CC[C@@]4(C)[C@]2(C)CC3)O[C@@H]1C (some centres undefined)	-13.3%[5.1 µM]
SMILES	nsP2pro primary	others
Cc1ccc(OCCC2CCN(C(=O)c3cc(CN4CCOCC4)on3)C2)cc1 (centres undefined)	2.5%
Cc1ccc(-n2ncc(C(=O)NCCCN3CCCCC3)c2C2CCN(C(=O)OC(C)(C)C)CC2)c(C)c1	-0.4%
CC1(C)CC2CC(C)(CN2S(=O)(=O)c2ccc(C(=O)Nc3cccc(S(=O)(=O)N4CCOCC4)c3)cc2)C1 (centres undefined)	-7.7%
COc1ccc(N2CCN(C(=O)c3cc4ccc5cccnc5c4[nH]3)CC2)cc1	-9.0%
COc1ccc(Cl)cc1N(C)C(=O)Cc1noc2ccc(C)cc12	-24.7%
COc1ccc(Cn2c3c(c(=O)n2Cc2ccccc2)CCN(C(=O)CCc2cccnc2)C3)cc1	4.1%
O=C(NCc1cccs1)c1cc2nc(-c3ccco3)cc(C(F)(F)Cl)n2n1	5.56µM*	CHIKV nsP2 cell=13.9%;CHIKV NSP2 FL=-2.6%;Furin counterscr=-16.5%;NS23 peptide cs=-18.8%;Papain cs=-1.9%;nsP2pro conf qHTS=-16.5%;HCV NS3 counter=i
O=S(=O)(Nc1nccs1)c1ccc(NCc2cccc(F)c2O)cc1	i
O=C(Nc1c(C(=O)N2CCC(N3CCCCC3)CC2)oc2ccccc12)c1c(F)cccc1F	-21.7%
C/C=C(\C)C(=O)OC1C2(O)CC3=C4CC(=O)OC(c5ccoc5)C4(C)CCC3C(C)(C2=O)C(C(OC(C)=O)C(=O)OC)C1(C)C (centres undefined)	-16.2%[10 µM]
CCOc1ccc(-c2cn3c(n2)sc2cc(C(=O)NCCC4=CCCCC4)ccc23)cc1	-14.8%
O=C(CSc1n[nH]c(-c2ccccc2Cl)n1)NCCCc1ccccc1	-13.0%
CC(C)[C@@H](C)/C=C/[C@@H](C)[C@H]1CC[C@H]2C3=CC=C4C[C@@H](O)CC[C@]4(C)[C@H]3CC[C@]12C	-7.5%[10 µM]
Cc1cccc(C(=O)Nc2ccc3oc(-c4cccc5c(Br)cccc45)nc3c2)c1	-21.3%
CC(C)(C)c1ccnc(N[C@H]2CO[C@H]3[C@@H]2OC[C@@H]3NC(=O)c2ccco2)n1	-8.2%[39.2 µM]
NS(=O)(=O)c1ccc(NC(=O)Nc2ccc(F)cc2)cc1	7.4%
Cc1cccc(OCCSc2nc3ccc(NC(=O)COc4ccccc4F)cc3s2)c1	-8.4%
CC(=O)Nc1cccc(S(=O)(=O)N2CCN(S(=O)(=O)c3ccc4c(c3)OCCO4)CC2)c1	i
COc1ccc(NC(=O)c2cc3c(s2)CN(C2CCCC2)C3)c(OC)c1	i
COc1ccc(C(=O)N2CCC(C3CCN(S(C)(=O)=O)CC3)C2)cn1 (centres undefined)	0.5%
C=C1C(=O)O[C@H]2C3=C(C)CCC[C@]3(C)C(=O)C[C@@H]12	u	CHIKV nsP2 cell=u;CHIKV NSP2 FL=u;Furin counterscr=1.6%;NS23 peptide cs=u;Papain cs=u;nsP2pro conf qHTS=u;HCV NS3 counter=i
